TIM10 inh: inhibits growth of TIM10 yeast strain | S. cerevisiae TIM10 strain growth, BacTiter-Glo luminescence, 24 h | inhibition, % at 10 µM | actives 1.4% (n = 330,000) | AID 463195;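 active means inhibition of 40% or more at the single tested concentration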;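 further: wild-type TIM10 isogenic control strain grown at permissive 25 °C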
tim10-1 inh: growth inhibitors of tim10-1 mutant yeast; S. cerevisiae tim10-1 ts strain growth, BacTiter-Glo, 24 h; inhibition, % at 20 µM; actives 2.2% (n = 330,000);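 active means inhibition of at least 40%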;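 further: mutant grown at 25 °C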
NLRP3 yeast inh: blocks the NALP3 inflammasome reconstituted in yeast. Yeast reconstituted NLRP3/ASC/caspase-1, beta-gal luminescence, 24 h. inhibition, % at 10 µM. actives 0.39% (n = 330,000). AID 2825;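 active means inhibition of 50% or more; inactive means inhibition below 50%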
tim23-1 inh: growth inhibitors of tim23-1 mutant yeast. S. cerevisiae tim23-1 growth, BacTiter-Glo luminescence, 24 h. inhibition, % at 20 µM. actives 1.3% (n = 330,000). AID 463212;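 active means growth inhibition of the mutant yeast at or above 50%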;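 further: temperature-sensitive mutant grown at 25 °C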
SKKanGAS inh: SKKanGAS growth inhibition; S. pyogenes SKKanGAS, kanamycin growth, BacTiter-Glo, 6 h; inhibition, % at 7.5 µM; actives 1.3% (n = 300,000);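 active means mean replicate score, as percent of positive control median, at least 50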;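 further: strain carries kanamycin resistance gene driven by streptokinase promoter and grows in 40 µg/ml kanamycin; loss of luminescence reflects streptokinase promoter inhibition or plain growth inhibition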
tim10-1 conf: tim10-1 yeast growth inhibition, confirmed | inhibition, % at 20 µM | actives 56% (n = 7,400) | S. cerevisiae tim10-1 ts strain growth, BacTiter-Glo, 24 h | shares compounds with tim10-1 inh | AID 463213;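 active means inhibition of yeast growth at or above a set limit in either of two repeat tests at 20 µM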;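 further: tim10-1 mutant grown at permissive 25 °C to find synthetic lethal compounds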
TIM10 conf: confirmation of TIM10 yeast growth inhibitors; shares compounds with TIM10 inh; actives 63% (n = 4,600); S. cerevisiae tim10 strain growth, BacTiter-Glo luminescence, 24 h; inhibition, % at 10 µM;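 active means inhibition of yeast growth at or above a set limit in either of two replicates at 10 µM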; further: this counterscreen used the strain with wild-type TIM10
tim23-1 confirm: confirmation of tim23-1 mutant yeast growth inhibitors; inhibition, % at 20 µM; actives 83% (n = 4,400); shares compounds with tim23-1 inh; S. cerevisiae tim23-1 growth, BacTiter-Glo luminescence, 24 h;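 active means inhibition above about 39% in either of two replicate wells at 20 µM, limit read from the data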;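 further: temperature-sensitive tim23-1 mutant grown at 25 °C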
Numbers stand for hits; - = inactive; . = no result shown; + = active, no number. This is a sample that favours compounds with a hit; in the whole collection about 4.6% have one here.

SMILES	TIM10 inh	tim10-1 inh	NLRP3 yeast inh	tim23-1 inh	SKKanGAS inh	tim10-1 conf	TIM10 conf	tim23-1 confirm
COc1ccc(/C=C/C(=O)c2cc(F)ccc2OC(=O)c2ccc(OC)c(OC)c2)cc1OC	54	50	-	52	-	46	-	56
O=C(CSc1ccc2nnc(-c3cccc(F)c3)n2n1)N1CCCc2ccccc21	-	-	-	-	-	.	.	.
c1ccc2c(c1)OCCc1c-2[nH]c2ccccc12	-	46	-	61	-	42	.	58
N/C(=N\OC(=O)c1cccs1)c1ccccc1	70	65	-	71	-	63	36	67
COc1ccc(/C=C/C(=O)OCC(=O)NCCc2ccccc2)c(OC)c1	-	-	-	-	.	.	.	.
C/C(CC(=O)Nc1ccc(Cl)c(C(F)(F)F)c1)=N\NC(=O)c1ccccc1O	-	47	-	57	104	39	.	41
COC(=O)c1c(NC(C)=O)sc2c1CCCC2	-	-	-	-	-	.	.	.
CC1=NN(c2nc3ccccc3[nH]2)C(=O)/C1=C/N(C)C	-	59	-	59	.	+	.	59
CCCNC(=O)c1c(O)c2cccc3c2n(c1=O)CCC3	.	.	.	.	-	.	.	.
COCCNC(=O)/C(C#N)=C/c1ccc(-c2ccc(OC)cc2[N+](=O)[O-])o1	-	-	-	-	-	.	.	.
COc1cc(/C=C/c2sc3ccccc3[n+]2CCCS(=O)(=O)[O-])ccc1O	-	45	-	52	-	44	.	50
Cc1ccc(/C(N)=N/OC(=O)c2cccs2)cc1	80	48	-	73	-	60	88	-
CC1CC(C)(C)N2C(=O)C(=C(C#N)C#N)c3cccc1c32 (centres undefined)	54	71	-	70	-	68	43	82
CCNC(=S)N/N=C/c1cn(Cc2ccccc2F)c2ccccc12	-	-	-	-	-	.	.	.
Cc1ccc(SCCNS(=O)(=O)c2ccc3c(c2)OCCO3)cc1	51	52	-	55	-	42	-	53
O=C(NCc1cccnc1)c1cccc(S(=O)(=O)Nc2cccc(Cl)c2)c1	-	-	-	-	.	.	.	.
CC(=O)Nc1ccc(-c2cc(NC(C)=O)n(-c3ccccc3)n2)cc1	-	-	-	-	-	.	.	.
COCCCNc1nc(-c2ccc(Cl)cc2)nc2ccccc12	-	46	-	59	-	34	.	54
O=C(COc1cccc(NC(=O)c2cccs2)c1)c1ccc(F)cc1	62	46	-	53	-	40	-	76
Cc1cc(C)nc(N2CCC(C(=O)NNC(=O)c3ccc(Cl)cc3)CC2)n1	-	-	-	-	-	.	.	.
CCN(CC)/C(Sc1ccccc1)=C(\C(Cl)=C(Cl)Cl)[N+](=O)[O-]	46	44	-	51	-	35	-	51
Cc1ccccc1NC(=S)NCc1ccc2[nH]c3c(c2c1)CCCC3	47	49	-	56	-	-	43	48
COC(=O)c1cc(NC(=S)NCc2ccc(Cl)cc2)cc(C(=O)OC)c1	-	-	-	-	-	.	.	.
Cc1cc(S(=O)(=O)N2c3ccc(F)cc3CCC2C)ccc1-n1cnnn1 (centres undefined)	-	-	-	-	-	.	.	.
Cc1cccc(/C(N)=N/OC(=O)c2cccs2)c1	79	65	-	81	-	57	73	76
CC(C)(C)OC(=O)NCCCCCNC(=O)c1nc[nH]c1C(=O)N1CCN(C(=O)OC(C)(C)C)CC1	-	-	-	-	.	.	.	.
COc1ccccc1N1CCN(C(=O)c2cccc(S(=O)(=O)Nc3ccccc3F)c2)CC1	-	-	-	-	.	.	.	.
CC1CCC(C#N)(N(C)C(=O)CSc2nnc(C3CC3)n2C2CC2)CC1 (centres undefined)	-	-	-	-	.	.	.	.
